This note sets out measurements from the supplement of paper PMC8728848.

Shown is part of a subset that was picked to be rich in the strongest signals.

Holding throughout (assay): glycan array binding signal (z-score within array); higher = stronger binding
Holding throughout (conditions): glycan notation: IUPAC condensed, linker removed

Assay [1] has as its target Fuc(a1-2)Gal(b1-3)GalNAc(b1-3)Gal(a1-4)Gal(b1-4)Glc. The procedure, abridged: (§1)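 Glycan array data came from 3228 arrays in the Consortium for Functional Glycomics database, and only arrays with an available protein sequence were kept. Glycan names were put into IUPAC-condensed notation, and columns mapping to the same glycan were averaged. The binding signal is a within-array Z-score, averaged across arrays of one protein sequence run at different concentrations or buffers and across linkers. A negative Z-score can be read as non-binding.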

Assay [2] concerns the target Fuc(a1-2)Gal(b1-4)[Fuc(a1-3)]GalNAc(b1-3)Gal(b1-4)[Fuc(a1-3)]GlcNAc. The procedure, abridged: as §1
The target in assay [3] is Fuc(a1-2)Gal(b1-4)[Fuc(a1-3)]GalNAc(b1-3)Gal(b1-4)[Fuc(a1-3)]GlcNAc(b1-3)Gal(b1-4)[Fuc(a1-3)]GalNAc. The procedure, abridged:
as §1

Assay [4] has as its target Fuc(a1-2)[GalNAc(a1-3)]Gal(b1-4)[Fuc(a1-3)]GlcNAc. The procedure, abridged: as §1
Assay [5] concerns the target Fuc(a1-3)[Gal(b1-4)]Glc6S. The procedure, abridged: as §1
A further assay deals with Fuc(b1-3)GlcNAc. The procedure, abridged:
as §1

For another assay, the target named is Gal(a1-4)Gal(b1-4)Gal. The procedure, abridged:
as §1

A further assay addresses Gal(b1-2)Gal. The procedure, abridged:
as §1

The target in the next assay is Gal(b1-3)Gal. The procedure, abridged:
as §1

The target of assay [6] is Gal(b1-4)GalNAc(b1-3)[Fuc(a1-2)]Gal(b1-4)GlcNAc. The procedure, abridged:
as §1

A further assay concerns the target GlcA(b1-3)Gal. The procedure, abridged: as §1
The target in the next assay is GlcA(b1-6)Gal. The procedure, abridged: as §1
Assay [7] deals with GlcNAc(b1-3)[GlcNAc(b1-4)][GlcNAc(b1-6)]GlcNAc. The procedure, abridged: as §1
The target of assay [8] is Man(a1-2)Man(a1-2)Man(a1-6)[Man(a1-3)]Man. The procedure, abridged:
as §1

Assay [9] deals with Man(a1-2)Man(a1-3)[Man(a1-6)]Man(a1-6)[Man(a1-2)Man(a1-3)]Man(b1-4)GlcNAc(b1-4)GlcNAc. The procedure, abridged:
as §1

Another assay concerns the target Man(b1-4)GlcNAc. The procedure, abridged:
as §1

Assay [10] concerns the target Neu5Ac(a2-3)Gal(b1-3)GlcNAc. The procedure, abridged: as §1
Assay [11] addresses Neu5Ac(a2-3)Gal(b1-3)GlcNAc6S. The procedure, abridged:
as §1

Assay [12] deals with Neu5Ac(a2-3)Gal(b1-4)GlcNAc(b1-3)Gal(b1-3)GlcNAc. The procedure, abridged:
as §1

Assay [13] addresses Neu5Ac(a2-8)Neu5Ac(a2-3)[GalNAc(b1-4)]Gal(b1-4)Glc. The procedure, abridged:
as §1

Assay [14] addresses Neu5Ac(a2-8)Neu5Ac(a2-8)Neu5Ac(a2-3)[GalNAc(b1-4)]Gal(b1-4)Glc. The procedure, abridged:
as §1

In assay [15] the target is Neu5Gc(a2-3)Gal(b1-3)GlcNAc. The procedure, abridged:
as §1

The target in assay [16] is Fuc(a1-2)Gal(b1-3)GlcNAc(b1-3)Gal(b1-4)Glc. The procedure, abridged: as §1
Assay [17] deals with Fuc(a1-2)[GalNAc(a1-3)]Gal(b1-4)Glc. The procedure, abridged:
as §1

The next assay concerns the target Fuc(a1-3)GlcNAc. The procedure, abridged: as §1
A further assay deals with Gal(b1-3)GalNAc. The procedure, abridged:
as §1

Assay [18] concerns the target Gal(b1-3)GalNAc(b1-4)[Neu5Ac(a2-3)]Gal(b1-4)Glc. The procedure, abridged: as §1
The target in assay [19] is Gal(b1-3)GlcNAc(b1-3)Gal(b1-4)Glc. The procedure, abridged: as §1
Assay [20] concerns the target Gal(b1-3)[Neu5Ac(a2-6)]GlcNAc(b1-6)Gal(b1-4)Glc. The procedure, abridged: as §1
Assay [21] concerns the target Gal(b1-4)GlcNAc(b1-3)Gal(b1-4)Glc. The procedure, abridged:
as §1

A further assay has as its target Gal4S(b1-4)GlcNAc. The procedure, abridged:
as §1

Another assay addresses Gal4S6S(b1-4)GlcNAc. The procedure, abridged:
as §1

Another assay addresses Glc(b1-4)Glc. The procedure, abridged: as §1
Assay [22] addresses GlcNAc(b1-3)Gal(b1-4)GlcNAc(b1-3)Gal(b1-4)GlcNAc. The procedure, abridged:
as §1

For assay [23], the target named is Man(a1-2)Man(a1-2)Man(a1-3)Man. The procedure, abridged: as §1
In assay [24] the target is Man(a1-2)Man(a1-6)[Man(a1-3)]Man(a1-6)[Man(a1-2)Man(a1-2)Man(a1-3)]Man. The procedure, abridged: as §1
Assay [25] concerns the target Neu5Ac(a2-3)Gal(b1-4)GlcNAc(b1-3)Gal(b1-4)GlcNAc(b1-3)Gal(b1-4)GlcNAc. The procedure, abridged: as §1
Assay [26] concerns the target Neu5Ac(a2-6)Gal(b1-4)GlcNAc(b1-2)Man(a1-3)[GlcNAc(b1-2)Man(b1-4)GlcNAc(b1-2)Man(a1-6)]Man(b1-4)GlcNAc(b1-4)GlcNAc. The procedure, abridged:
as §1

The target in assay [27] is Neu5Ac(a2-6)Gal(b1-4)GlcNAc6S. The procedure, abridged: as §1
For a further assay, the target named is Neu5Ac(a2-6)GalNAc. The procedure, abridged:
as §1

Assay [28] concerns the target Neu5Ac(a2-8)Neu5Ac(a2-8)Neu5Ac(a2-3)Gal(b1-4)Glc. The procedure, abridged:
as §1

B1: MLTim-4 (Mus musculus), Q6U7R4 (protein)
chain: MSKGLLLLWLVTELWWLYLTPAASEDTIIGFLGQPVTLPCHYLSWSQSRNSMCWGKGSCPNSKCNAELLRTDGTRIISRKSTKYTLLGKVQFGEVSLTISNTNRGDSGVYCCRIEVPGWFNDVKKNVRLELRRAT
Take B1: the “glycan array binding signal (z-score)” value in assay [1] is -0.142; in assay [2], -0.799; in assay [3] it was 0.195; in assay [4] it was 0.41; in [5], 2.31; with Fuc(b1-3)GlcNAc, -0.108. For the same molecule, the “glycan array binding signal (z-score)” value in the assay with Gal(a1-4)Gal(b1-4)Gal is 0.491; with Gal(b1-2)Gal it was 1.47; in the assay with Gal(b1-3)Gal, 0.543; in [6], -0.991; with GlcA(b1-3)Gal, 6.6; with GlcA(b1-6)Gal, 2.97. In addition, the “glycan array binding signal (z-score)” value in [7] is -0.523; in assay [8], 0.353; in [9], -0.137; with Man(b1-4)GlcNAc it was 1.06; in assay [10], -0.547; in assay [11], 2.45. Besides, the “glycan array binding signal (z-score)” value in assay [12] was -0.655; in assay [13], -0.484; in assay [14], -0.741; in assay [15], -0.343.

B2: TbCVNHOb (Tuber borchii) (protein)
chain: MSFYASSEDVRTIEEGGRTWLVGRARRADGSWQDIKLDLDNIIGNRDGHLTWGEQNFTQSASDIRFNFEGGSNVPVLRAKLRNAAGGEQESDLNLGERLTNNNGDLVFN
On to B2, for which the “glycan array binding signal (z-score)” value in assay [1] is 0.303; in assay [16] it was 1.56; in [17], -0.147; with Fuc(a1-3)GlcNAc, 0.012; in assay [5], 0.185; in the assay with Gal(b1-3)GalNAc, -0.117. The “glycan array binding signal (z-score)” value in assay [18] was -0.245; in [19] it was 5.86; in assay [20] it was 1.4; in assay [21], 2.32; with Gal4S(b1-4)GlcNAc, 0.051; in the assay with Gal4S6S(b1-4)GlcNAc, -0.061. Also, the “glycan array binding signal (z-score)” value in the assay with Glc(b1-4)Glc is -0.189; in assay [22], -0.144; in [23], 1.35; in [24], -0.185; in assay [25], -0.237; in assay [26], -0.008. Further, the “glycan array binding signal (z-score)” value in assay [27] was -0.275; with Neu5Ac(a2-6)GalNAc, -0.28; in assay [28], -0.118.
